These results are taken from PubChem BioAssay AID588727 (Southern Research Specialized Biocontainment Screening …, 2011).

Out of some 350,000 compounds screened, about 450 (0.13%) were called active. The rule behind the calls is not given here. These entries were drawn from the full list. Results with a measured potency or affinity are listed apart.

The assay in a line: inhibitors of VEEV TC-83 cytopathic effect, confirmation, Vero cells (AID 588727). To be noted: VEEV TC-83 cytopathic effect inhibition, at 20 µM. (Damage to the host cells serves as the signal in cytopathic effect assays.)
The mark [1] stands for this setting: stronger effect = higher value unless noted.
[2] abbreviates: measured here: 10K pilot screen inhibition, stronger effect = higher value.

The term inhibition denotes the share of the control response that was lost under treatment.

For `COC(=O)c1cc(S(=O)(=O)N2CCN(c3ccc([N+](=O)[O-])cc3)CC2)c[nH]1`, the inhibition under setting [1] was 3.14% (inactive).

Regarding `O=S(=O)(/C=C/c1ccccc1)Oc1ccccc1`, the inhibition result under setting [1] is “inactive”.

Regarding `COc1ccccc1Nc1ncnc2c1c(C)c(C)n2CCO`, under setting [1], the inhibition is 0.65% (inactive).

Regarding `Cc1c(C)n(CCCN(C)C)c2ncnc(Nc3ccccc3)c12`, under setting [1], the inhibition is 1.72% (inactive).

For the compound `CCOc1ccc(NC(=O)CN(C)C(=O)CCC2CCCCC2)cc1OCC`, the inhibition under setting [1] was 2.6% (inactive).

For `NNc1nc(-c2ccccc2Cl)c2cc(Br)ccc2n1`, the inhibition under setting [1] is 1.08% (inactive).

Regarding `O=C(CCC1CCCN(C(=O)CCN2CCCCC2=O)C1)NCc1ccccc1F` (configuration not stated), under setting [1], the inhibition is 0.405% [measured here: 10K pilot screen inhibition, stronger effect = higher value] and the outcome was inactive.

With `C=CCN1C(=O)c2ccc(C(=O)NCCc3ccc(OC)c(OC)c3)cc2C1=O`, the inhibition under setting [1] was 0.34% (inactive).

For `CC1CCCCC1NC(=O)COCc1cc(-c2cccs2)on1` (configuration not stated), under setting [1], the inhibition result was “inactive”.

As for `Cc1cc(C(=O)Cn2nnc3ccccc3c2=O)c(C)n1-c1c(C)n(C)n(-c2ccccc2)c1=O`, the inhibition entry under setting [1] is “inactive”.

`COc1ccc(-n2c(C)cc(C(=O)Cn3nnc4ccccc4c3=O)c2C)cc1`: the inhibition under setting [1] was 1.42% (inactive).

As to `CC1Sc2ccc(S(=O)(=O)CCC(=O)N3CCCC3)cc2NC1=O` (configuration not stated), under setting [1], the inhibition is 2.36% (inactive).

Regarding `O=C(CSc1nc(-c2ccccc2Cl)ns1)c1ccc(Cl)cc1`, the inhibition under setting [1] is 1.15% (inactive).

Turning to `COC(=O)c1ccc(N/C(=N/S(=O)(=O)c2ccccc2)c2ccccc2)cc1`, the inhibition under setting [1] was 1.58% (inactive).

Consider `CCC(C)N=Cc1c(Nc2ccccc2)nc2c(C)cccn2c1=O` (configuration not stated), for which the inhibition result under setting [1] is “inactive”.

Regarding `CCCC[C@H]1COCCS(=O)(=O)N1Cc1cccc([N+](=O)[O-])c1`, the inhibition entry under setting [1] was “inactive”.

In the case of `O=C(NCc1cccnc1)/C(=C\c1ccc(-c2ccc(Cl)c(Cl)c2)o1)S(=O)(=O)c1ccccc1`, the inhibition under setting [1] is 0.29% (inactive).

On to `O=C(NCc1cccnc1)/C(=C/c1ccc(-c2cccc(Cl)c2)o1)S(=O)(=O)c1ccccc1`, for which the inhibition under setting [1] was 9.73% (inactive).

Take `O=C(CCNC(=O)c1ccccc1)NC1CCCc2ccccc21` (configuration not stated): the inhibition result under setting [1] was “inactive”.

On to `O=C(NC1CCCc2ccccc21)c1ccc(Br)cc1` (configuration not stated), for which the inhibition under setting [1] was 0.82% (inactive).

For `O=C(CCNC(=O)c1ccc([N+](=O)[O-])cc1)NC1CCCc2ccccc21` (configuration not stated), the inhibition under setting [1] was 9.16% (inactive).

Turning to `O=C(Cc1ccc(Br)cc1)NC1CCCc2ccccc21` (configuration not stated), the inhibition under setting [1] is 3.28% (inactive).

For the compound `CC(SCC(=O)Nc1ccccc1Br)c1nc2ccccc2c(=O)[nH]1` (configuration not stated), the inhibition entry under setting [1] was “inactive”.

On to `CCCOc1ccc(C(=O)Nc2cc(S(=O)(=O)N3CCOCC3)ccc2N2CCOCC2)cc1`, for which the inhibition under setting [1] was 6.81% (inactive).

Regarding `CC(=O)c1ccc(S(=O)(=O)N2CCN(C(=O)c3ccc(-n4nc(C)c(Cl)c4C)cc3)CC2)cc1`, under setting [1], the inhibition was 2.19% (inactive).

For `O=[N+]([O-])c1cccc(/C=C/c2ccccn2)c1`, the inhibition under setting [1] was 0.25% (inactive).

For `O=[N+]([O-])c1cccc(/C=C/c2ccncc2)c1`, the inhibition entry under setting [1] is “inactive”.

On to `O=C(CCNS(=O)(=O)c1cccc(Cl)c1)OCC(=O)N1CCN(C(=O)c2ccco2)CC1`, for which the inhibition under setting [1] is 0.85% (inactive).

As for `O=C(CC1SC(N2CCOCC2)=NC1=O)Nc1ccccc1Cl` (configuration not stated), the inhibition under setting [1] was 2.68% (inactive).

With `C=CCN1C(c2ccc(Br)cc2)=CS/C1=C(\C#N)c1nnc(N2CCOCC2)n1-c1ccccc1`, the inhibition under setting [1] is 11.4% (inactive).

With `O=C1N/C(=N\c2ccccn2)SC1Cc1ccccc1Cl` (configuration not stated), under setting [1], the inhibition was 4.16% (inactive).

For the compound `Cc1ccccc1CC1SC(N)=NC1=O` (configuration not stated), the inhibition under setting [1] is 1.28% (inactive).

Take `Cc1ccccc1CC1SC(N=C(N)N)=NC1=O` (configuration not stated): under setting [1], the inhibition was 1.59% (inactive).

For the compound `CC(=O)/C(C#N)=C1\NC(=O)C(Cc2cc(Cl)ccc2Cl)S1` (configuration not stated), the inhibition under setting [1] was 3.03% (inactive).

On to `O=c1c2ccccc2nc(-c2ccco2)n1-c1nc2ccccc2s1`, for which the inhibition under setting [1] is 1.81% (inactive).

For `FC(F)Oc1ccc(NC(=S)N2CCc3ccccc32)cc1`, under setting [1], the inhibition was 0.39% (inactive).

On to `Cc1ccccc1C(=O)N1CCC(C(=O)Nc2sccc2C(N)=O)CC1`, for which, under setting [1], the inhibition was 2.51% (inactive).

On to `CN(Cc1ccc(O)cc1)C1CCCCC1`, for which, under setting [1], the inhibition was 1.27% (inactive).

As for `OCC1(CCOc2ccccc2)CCN(Cc2ccncc2)CC1`, the inhibition under setting [1] was 0.23% (inactive).

Take `OCC1(CCOc2ccccc2)CCN(Cc2cn[nH]c2-c2ccc(F)cc2)CC1`: the inhibition under setting [1] was 2.7% (inactive).

Turning to `C=CCOc1ccc(C=Nc2ccc(Cl)cc2)c(O)c1`, under setting [1], the inhibition is 0.47% (inactive).

As to `Cc1c(C(=O)N(C)CCn2ccnc2C)oc2c(F)cccc12`, the inhibition under setting [1] is 1.03% (inactive).

Turning to `CCN(CC)C(=O)c1sc(NC(=O)c2ccoc2C)c(C(=O)OC)c1C`, the inhibition under setting [1] is 1.79% (inactive).

Regarding `O=C(NCCN1CCOCC1)c1ccc(/C=C2\Sc3ccccc3N(Cc3ccccc3F)C2=O)cc1`, under setting [1], the inhibition is 10.8% (inactive).

As to `CN1CCN(CCCNC(=O)c2ccc(/C=C3\Oc4ccccc4N(Cc4ccccc4F)C3=O)cc2)CC1`, under setting [1], the inhibition is 13.6% (inactive).

In the case of `COc1ccccc1N1CCN(C(=S)Nc2ccccc2)CC1`, under setting [1], the inhibition was 1.3% (inactive).

Take `CC(C)Oc1ccc(Cl)cc1Nc1nc(NCCO)nc(N2CCCC2)n1`: the inhibition reads like this: (stronger effect = higher value) 4.93% (inactive); under setting [2], 4.53%.

Take `Cc1ccc(NC(=O)CN2C(=O)NC3(CCCc4ccccc43)C2=O)c([N+](=O)[O-])c1` (configuration not stated): under setting [1], the inhibition is 1.12% (inactive).

As to `Cc1ccccc1NS(=O)(=O)c1nnc(NC(=O)c2ccccc2F)s1`, the inhibition is, setting by setting: (stronger effect = higher value) 1.96% (inactive); under setting [2], 3.31%.

As to `CC1(C)CC(=O)C=C(/C=C/c2ccccc2)C1`, the inhibition under setting [1] is 0.62% (inactive).

Regarding `C(=C\c1ccncc1)/c1ccccc1`, under setting [1], the inhibition is 0.98% (inactive).

As to `Cc1ccnc(SCc2cc(=O)c(OC(=O)c3cc([N+](=O)[O-])ccc3Cl)co2)n1`, the inhibition under setting [1] was 0.24% (inactive).

For `CCOC(=O)c1sc(=S)sc1SCc1cccc(C(F)(F)F)c1`, under setting [1], the inhibition entry was “inactive”.

`O=S1(=O)C=C(SCc2ccc(F)cc2)Nc2ccccc21`: under setting [1], the inhibition result is “inactive”.

Turning to `CCCc1c(C(=O)Nc2ccc(F)cc2F)cnn1-c1ccccc1`, the inhibition entry under setting [1] is “inactive”.

On to `CCCc1c(C(=O)NNc2cccc(Cl)c2)cnn1-c1ccccc1`, for which the inhibition under setting [1] was 2.24% (inactive).

Consider `CCCc1c(NC(=O)Nc2ccc(F)cc2)cnn1-c1ccc(Cl)cc1`, for which the inhibition under setting [1] was 3.23% (inactive).

`CCCc1c(C(=O)Nc2ccc(F)cc2)cnn1-c1ccccc1`: the inhibition under setting [1] is 7.43% (inactive).

Take `CC(Sc1nc2ncc(Cl)cc2[nH]1)C(=O)c1c(N)n(C)c(=O)n(C)c1=O` (configuration not stated): the inhibition under setting [1] is 10.7% (inactive).

Regarding `Cn1ncc2c(=O)[nH]cnc21`, the inhibition under setting [1] is 0.51% (inactive).

As to `CC(=O)Nc1ccc(S(=O)(=O)N(C)CC(=O)OCC(=O)N(CC(C)C)C2CCS(=O)(=O)C2)cc1` (configuration not stated), the inhibition under setting [1] is 6.9% (inactive).

`COc1ccc(NC(=O)CN(C)C(=O)c2cn(-c3ccccc3)nc2-c2cccnc2)cc1`: the inhibition under setting [1] was 6.98% (inactive).

Regarding `CSCCC(NS(=O)(=O)c1ccc(Cl)cc1)C(=O)OCC(=O)NC12CC3CC(CC(C3)C1)C2` (configuration not stated), under setting [1], the inhibition was 2.38% (inactive).

In the case of `O=C1Nc2ccccc2C1(O)c1ccccc1O` (configuration not stated), under setting [1], the inhibition is 0.23% (inactive).

Regarding `COc1c(NC(C)=O)c2c(c([N+](=O)[O-])c1OC)C(=O)OC2`, the inhibition under setting [1] is 0.9% (inactive).

Turning to `COc1cc2c(O)c3c(c(-c4ccc5c(c4)OCO5)c2cc1OC)C(=O)OC3`, the inhibition under setting [1] was 8.81% (inactive).

With `O=S(=O)(NCc1ccccc1Cl)c1ccc(-n2cnnn2)cc1`, the inhibition under setting [1] is 1.99% (inactive).

`CCCOc1ccc(C(=O)NNC(=S)NC(=O)c2ccccc2)cc1`: under setting [1], the inhibition is 7.4% (inactive).

For `CCCCC(=O)NC(=S)NNC(=O)c1ccc(OC)cc1`, under setting [1], the inhibition is 11% (inactive).

As to `C=CCNC(=S)NNC(=O)c1ccc(OCCC)cc1`, the inhibition under setting [1] is 1.27% (inactive).

Take `CCC(=O)NC(=S)NNC(=O)c1ccc(OC)cc1`: under setting [1], the inhibition was 3.83% (inactive).

Turning to `CCCn1c(N)c(C(=O)CSc2nnc(N)s2)c(=O)[nH]c1=O`, the inhibition under setting [1] is 8.01% (inactive).

For `CCC1(CC)NC(=O)N(CC(=O)Nc2ccc(C)cc2C)C1=O`, the inhibition under setting [1] is 1.89% (inactive).

For `Cc1cn([C@H]2C[C@H](O)[C@@H](CNC(=O)[C@@H]3CCCN3Cc3ccccc3)O2)c(=O)[nH]c1=O`, the inhibition under setting [1] was 1.26% (inactive).

Regarding `COCC(=O)N1CCCC(C(=O)c2ccc(-c3ccccc3)c(F)c2)C1` (configuration not stated), the inhibition under setting [1] was 3.71% (inactive).

For `COc1cc(/C=C/C(=O)c2ccc(NS(=O)(=O)c3ccc(C)cc3)cc2)ccc1OC(F)F`, the inhibition under setting [1] is 42.9% (inactive).

Turning to `COc1cc(OC)c(OC)cc1/C=C/C(=O)c1ccc(NS(=O)(=O)c2ccc(C)cc2)cc1`, under setting [1], the inhibition is 6.43% (inactive).

Regarding `COCCNC(=O)CCCn1c(=O)c2cc(OC)c(OC)cc2n(CC(=O)Nc2ccccc2OC)c1=O`, under setting [1], the inhibition was 1.37% (inactive).

Consider `O=C(CCc1ccccc1)N1CCN(c2ccc(Cl)cc2)CC1`, for which, under setting [1], the inhibition was 0.61% (inactive).

As for `CCCN(CCC)CCCNC(=O)c1ccc2c(Cl)c3c(nc2c1)CCC3`, the inhibition entry under setting [1] is “inactive”.

As for `CCCCN(CC)CCNC(=O)c1ccc2c(Cl)c3c(nc2c1)CCC3`, the inhibition entry under setting [1] is “inactive”.

Consider `COc1cc2cc(C(=O)N/N=C/c3ccc(F)cc3)[nH]c2cc1OC`, for which, under setting [1], the inhibition is 2.5% (inactive).

Take `CCN1CCN(c2cc(C)c3cc(NC(=S)N4CCN(c5ccc(F)cc5)CC4)ccc3n2)CC1`: the inhibition under setting [1] was 0.9% (inactive).

For the compound `Cc1nn(Cc2cccc(C(=O)O)c2)c(C)c1[N+](=O)[O-]`, under setting [1], the inhibition is 1.46% (inactive).

In the case of `O=c1c2ccccc2nc2n1C(CSc1ccccc1)CS2` (configuration not stated), the inhibition under setting [1] is 1% (inactive).

Regarding `O=C(Nc1ccccc1SCC1CSc2nc3ccccc3c(=O)n21)c1ccccc1Cl` (configuration not stated), under setting [1], the inhibition is 13.7% (inactive).

As to `Nc1ccccc1SCC1CSc2nc3ccccc3c(=O)n21` (configuration not stated), the inhibition under setting [1] was 1.18% (inactive).

With `O=C(Nc1ccccc1SCC1CSc2nc3ccccc3c(=O)n21)c1ccccc1` (configuration not stated), the inhibition under setting [1] was 7.04% (inactive).

On to `CC(NC(=O)Cn1c(=O)[nH]c2ccsc2c1=O)C12CC3CC(CC(C3)C1)C2` (configuration not stated), for which the inhibition under setting [1] is 4.05% (inactive).

Regarding `O=C(N/N=C/c1ccc(F)cc1)c1cc(-c2ccc3c(c2)OCO3)n[nH]1`, the inhibition under setting [1] is 3.22% (inactive).

Regarding `CN(CC(=O)Nc1ccc(F)cc1)C(=O)COC(=O)/C=C/c1ccccc1[N+](=O)[O-]`, under setting [1], the inhibition is 5.33% (inactive).

Consider `COc1ccc(/C=N/Nc2nonc2N)cc1`, for which, under setting [1], the inhibition was 0.29% (inactive).

As to `COc1ccc(C2c3c(ncn(CCCO)c3=N)Oc3ccc4ccccc4c32)cc1OC` (configuration not stated), under setting [1], the inhibition is 4.99% (inactive).

`COc1ccc(C2c3c(ncn(CCN4CCOCC4)c3=N)Oc3ccc4ccccc4c32)cc1OC` (configuration not stated): the inhibition under setting [1] is 1.27% (inactive).
